Source: PubChem
Rows were chosen to be rich in hits. Some 3.4% of all compounds tested hit in one or more screens of this group.
PLC-beta3 inh – blocks human PLC-beta3 enzyme activity; Purified PLC-beta3, fluorogenic substrate, fluorescence; Q01970; inhibition, % at 12.2 µM; actives 0.18% (n = 370,000); in the data active means inhibition above about 11%
HGIII-sPLA2 inh – Inhibits HGIII-sPLA2 liposome hydrolysis, primary screen; Q9NZ20; QFRET BODIPY PC-A2 liposome hydrolysis, fluorescence; inhibition, % at 12.2 µM; actives 0.56% (n = 370,000); AID 743126;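 active means inhibition above mean plus 3 SD of compounds lying within the high and low control bounds, cut at about 19% in these data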
PLC-gamma1 inh – inhibitors of human phospholipase C gamma1. P19174. purified PLC-gamma1, fluorogenic substrate, fluorescence. inhibition, % at 12.2 µM. actives 0.84% (n = 370,000); in the data active means inhibition above about 9.5%
ADAM17 inh – inhibitors of human ADAM17; P78536; recombinant ADAM17, EDANS/DABCYL FRET peptide cleavage; inhibition, % at 6.95 µM; actives 0.83% (n = 370,000);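 active means inhibition above the mean of compounds lying between control limits plus 3 SD, set per campaign, cut at about 8.5% in these data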
Target sequence (P78536 215-824 limits assumed): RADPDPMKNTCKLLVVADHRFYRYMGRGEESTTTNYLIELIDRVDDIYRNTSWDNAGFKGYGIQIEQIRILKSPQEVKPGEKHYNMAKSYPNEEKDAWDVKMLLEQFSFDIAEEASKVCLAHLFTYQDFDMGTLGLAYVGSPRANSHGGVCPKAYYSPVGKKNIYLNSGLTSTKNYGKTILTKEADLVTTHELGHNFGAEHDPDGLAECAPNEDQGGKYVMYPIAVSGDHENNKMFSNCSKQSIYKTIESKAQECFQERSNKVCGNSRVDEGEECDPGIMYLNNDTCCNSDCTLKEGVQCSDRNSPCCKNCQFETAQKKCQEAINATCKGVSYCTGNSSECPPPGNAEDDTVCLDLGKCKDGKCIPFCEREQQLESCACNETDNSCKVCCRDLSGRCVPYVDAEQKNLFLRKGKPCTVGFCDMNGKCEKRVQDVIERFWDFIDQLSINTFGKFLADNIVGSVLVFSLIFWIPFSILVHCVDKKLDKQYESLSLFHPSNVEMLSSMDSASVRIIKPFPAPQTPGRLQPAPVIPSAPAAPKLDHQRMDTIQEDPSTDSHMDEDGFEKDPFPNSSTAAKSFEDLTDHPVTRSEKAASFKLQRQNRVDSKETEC
ADAM10 inh – ADAM10 inhibition, QFRET primary screen; O14672; recombinant ADAM10, EDANS/DABCYL FRET peptide cleavage, 3 h; inhibition, % at 7 µM; actives 0.62% (n = 370,000);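 active means inhibition above a per-campaign cutoff equal to the mean of compounds falling between control-based bounds plus 3 SD, cut at about 20% in these data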
proKLK7 act – activates the human kallikrein-7 zymogen. P49862. purified proKLK7, EDANS-DABCYL substrate fluorescence; 100% is mature enzyme control, 0% vehicle. activation, % at 7 µM. actives 0.9% (n = 370,000);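 active means activation above the mean of all tested compounds plus 3 SD, computed per campaign excluding outliers beyond control limits, cut at about 13% in these data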
Hits are given with their value.

`O=C(c1cc(-c2ccccc2)on1)N1CCC(Oc2cccnc2)CC1` gave PLC-beta3 inh inactive, HGIII-sPLA2 inh inactive, PLC-gamma1 inh inactive, ADAM17 inh inactive, ADAM10 inh inactive and proKLK7 act inactive.
For C[C@@H]1ON(C)[C@H]2C[C@H]3c4[nH]c5c(-c6ccc7c(c6)OCO7)cccc5c4CCN3C[C@@H]12 the results were PLC-beta3 inh inactive, HGIII-sPLA2 inh inactive, PLC-gamma1 inh inactive, ADAM17 inh inactive, ADAM10 inh inactive and proKLK7 act inactive.
Screening O=[N+]([O-])c1ccc(OCCCN2CCC(C(O)(c3ccccc3)c3ccccc3)CC2)c(Cl)c1 returned PLC-beta3 inh inactive, HGIII-sPLA2 inh inactive, PLC-gamma1 inh inactive, ADAM17 inh inactive, ADAM10 inh inactive and proKLK7 act inactive.
Screening O=C(Nc1cccc(S(=O)(=O)Nc2ccc(Cl)cc2)c1)c1ccc(Cl)nc1 returned PLC-beta3 inh inactive, HGIII-sPLA2 inh inactive, PLC-gamma1 inh inactive, ADAM17 inh inactive, ADAM10 inh 31 and proKLK7 act inactive.
`COC(=O)C1=C(C)N(Cc2ccccc2C(F)(F)F)C(=NCc2ccc3c(c2)OCO3)NC1c1ccccc1` (stereo not given) gave PLC-beta3 inh inactive, HGIII-sPLA2 inh inactive, PLC-gamma1 inh inactive, ADAM17 inh inactive, ADAM10 inh inactive and proKLK7 act inactive.
Screening O=C1CSc2ccc(C(=O)Nc3cccc(S(=O)(=O)Nc4ccc(Br)cc4)c3)cc2N1 returned PLC-beta3 inh inactive, HGIII-sPLA2 inh inactive, PLC-gamma1 inh inactive, ADAM17 inh 17, ADAM10 inh 48 and proKLK7 act inactive.
`O=C(Nc1ccc(Br)cc1)c1cccc(N2C(=O)C3C4C=CC(C4)C3C2=O)c1` (stereo not given) gave PLC-beta3 inh inactive, HGIII-sPLA2 inh inactive, PLC-gamma1 inh 14, ADAM17 inh inactive, ADAM10 inh inactive and proKLK7 act inactive.
Screening Cc1nc2ccc(NC(=O)c3ccc(Cl)s3)cc2s1 returned PLC-beta3 inh inactive, HGIII-sPLA2 inh inactive, PLC-gamma1 inh inactive, ADAM17 inh inactive, ADAM10 inh inactive and proKLK7 act 13.
Screening COC(=O)C1=C(C(=O)OC)[C@@]2([C@@H](Cc3ccc(C)cc3)Nc3ccccc3)C=C[C@@H]1O2 returned PLC-beta3 inh inactive, HGIII-sPLA2 inh inactive, PLC-gamma1 inh inactive, ADAM17 inh inactive and ADAM10 inh inactive.
CC(=O)Nc1ccc(NC(=O)c2cc(-c3cc(F)ccc3OCC3CCCO3)n[nH]2)cc1 (stereo not given) was read as PLC-beta3 inh inactive, HGIII-sPLA2 inh inactive, PLC-gamma1 inh inactive, ADAM17 inh inactive, ADAM10 inh inactive and proKLK7 act inactive.
CC(=O)c1ccc2c(c1)C1C=CCC1C(c1cc3c(cc1Br)OCO3)N2 (stereo not given) was read as PLC-beta3 inh inactive, HGIII-sPLA2 inh inactive, PLC-gamma1 inh inactive, ADAM17 inh inactive, ADAM10 inh inactive and proKLK7 act inactive.
`c1ccc(Cn2c(-c3ccco3)nc3nc4ccccc4nc32)cc1` gave PLC-beta3 inh inactive, HGIII-sPLA2 inh inactive, PLC-gamma1 inh inactive, ADAM17 inh inactive, ADAM10 inh inactive and proKLK7 act inactive.
For O=c1c2ccccc2ncn1-c1cccc([N+](=O)[O-])c1 the results were PLC-beta3 inh inactive, HGIII-sPLA2 inh 20, PLC-gamma1 inh inactive, ADAM17 inh inactive, ADAM10 inh inactive and proKLK7 act inactive.
For COCC(=O)N(C)c1nnc(-c2cnccn2)s1 the results were PLC-beta3 inh inactive, HGIII-sPLA2 inh inactive, PLC-gamma1 inh inactive, ADAM17 inh inactive, ADAM10 inh inactive and proKLK7 act 32.
For O=C(CSc1nnc(-c2ccccn2)n1-c1ccccc1)Nc1ccc(OCc2ccccc2)cc1 the results were PLC-beta3 inh inactive, HGIII-sPLA2 inh inactive, PLC-gamma1 inh inactive, ADAM17 inh inactive, ADAM10 inh inactive and proKLK7 act inactive.
`COc1ccc(NC(=O)COc2ccc(CNCCCN3CCOCC3)cc2OC)cc1` gave PLC-beta3 inh inactive, HGIII-sPLA2 inh inactive, PLC-gamma1 inh 10, ADAM17 inh inactive, ADAM10 inh inactive and proKLK7 act inactive.
Screening C=CCN1C(=O)[C@@H](CC(=O)N2CCOCC2)[C@]2(C(=O)OCC)CCCCC/C=C/12 returned PLC-beta3 inh inactive, HGIII-sPLA2 inh inactive, PLC-gamma1 inh inactive, ADAM17 inh inactive, ADAM10 inh inactive and proKLK7 act inactive.
Cc1ccc(S(=O)(=O)/N=C2\SC(CC(=O)Nc3ccc(F)cc3)C(=O)N2c2ccccc2)cc1 (stereo not given) was read as PLC-beta3 inh 11, HGIII-sPLA2 inh inactive, PLC-gamma1 inh inactive, ADAM17 inh inactive, ADAM10 inh inactive and proKLK7 act inactive.
For COc1ccc(CC2(c3ccccc3)NC(=O)NC2=O)cc1 (stereo not given) the results were PLC-beta3 inh inactive, HGIII-sPLA2 inh inactive, PLC-gamma1 inh inactive, ADAM17 inh inactive, ADAM10 inh inactive and proKLK7 act inactive.
O=C(COC(=O)CNC(=O)c1ccc(Cl)cc1Cl)NC(=O)NCc1ccccc1 was read as PLC-beta3 inh inactive, HGIII-sPLA2 inh inactive, PLC-gamma1 inh 11, ADAM17 inh inactive, ADAM10 inh inactive and proKLK7 act inactive.
Screening CC(COc1ccc(C#N)cc1)CN1CCC(C(O)(c2ccccc2)c2ccccc2)CC1 (stereo not given) returned PLC-beta3 inh inactive, HGIII-sPLA2 inh inactive, PLC-gamma1 inh inactive, ADAM17 inh inactive, ADAM10 inh inactive and proKLK7 act inactive.
Screening Cc1cccc(NS(=O)(=O)c2ccc(NC(=O)CN(c3cc([N+](=O)[O-])ccc3C)S(C)(=O)=O)cc2)c1 returned PLC-beta3 inh inactive, HGIII-sPLA2 inh inactive, PLC-gamma1 inh inactive, ADAM17 inh 14, ADAM10 inh 36 and proKLK7 act inactive.
Screening COc1ccc(NC(=O)NC2CCN(S(=O)(=O)c3ccc(F)cc3)CC2)cc1OC returned PLC-beta3 inh inactive, HGIII-sPLA2 inh inactive, PLC-gamma1 inh inactive, ADAM17 inh inactive, ADAM10 inh inactive and proKLK7 act inactive.
For COc1ccc(S[C@]2(C(=O)N(C)C)CC(=O)N(C(=O)/C=C/c3ccccc3)[C@@H]2c2ccc(OC)cc2)cc1 the results were PLC-beta3 inh inactive, HGIII-sPLA2 inh inactive, PLC-gamma1 inh inactive, ADAM17 inh inactive, ADAM10 inh inactive and proKLK7 act inactive.
`CC(OC(=O)c1ccco1)C(=O)Nc1ccc(C(F)(F)F)cc1` (stereo not given) gave PLC-beta3 inh inactive, HGIII-sPLA2 inh inactive, PLC-gamma1 inh 12, ADAM17 inh inactive, ADAM10 inh inactive and proKLK7 act inactive.
Fc1ccc(C2=Nc3cccc4cccc(c34)N2)cc1 was read as PLC-beta3 inh inactive, HGIII-sPLA2 inh inactive, PLC-gamma1 inh inactive, ADAM17 inh inactive, ADAM10 inh inactive and proKLK7 act inactive.
Cc1c(C)c2c(OCC(=O)NCc3ccncc3)cc3c(c2oc1=O)CCC(C)(C)O3 was read as PLC-beta3 inh inactive, HGIII-sPLA2 inh inactive, PLC-gamma1 inh inactive, ADAM17 inh inactive, ADAM10 inh inactive and proKLK7 act inactive.
